# According to the supplement of paper PMC8728848:
# This is one part of a sample in which the strongest signals are shown more often than they occur.
# Key:
# Assay in all cases: glycan array binding signal (z-score within array); higher = stronger binding
# Conditions in all cases: glycan notation: IUPAC condensed, linker removed
# [1] = molecular target: Fuc(a1-2)Gal
# Outline: (§1)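 Glycan array data were curated from 3228 arrays in the Consortium for Functional Glycomics database and kept only where the protein sequence was available. Glycan names were converted to IUPAC-condensed notation, and columns mapping to the same glycan were averaged. The binding signal is a within-array Z-score, averaged across arrays of the same protein sequence at different concentrations or buffers and across linkers. Negative Z-scores can be read as non-binding.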
# [2] = molecular target: Fuc(a1-2)Gal(b1-3)GalNAc(a1-3)[Fuc(a1-2)]Gal(b1-4)GlcNAc
# Outline: as §1
# [3] = molecular target: Fuc(a1-2)Gal(b1-3)GlcNAc(b1-3)[Neu5Ac(a2-6)Gal(b1-4)GlcNAc(b1-6)]Gal(b1-4)Glc
# Outline: as §1
# [4] = molecular target: Fuc(a1-2)Gal(b1-4)GlcNAc(b1-2)Man(a1-3)[Fuc(a1-2)Gal(b1-4)GlcNAc(b1-2)Man(a1-6)]Man(b1-4)GlcNAc(b1-4)GlcNAc
# Outline: as §1
# [5] = molecular target: Fuc(a1-2)Gal(b1-4)GlcNAc(b1-3)[Fuc(a1-3)[Gal(b1-4)]GlcNAc(b1-6)]Gal(b1-4)Glc
# Outline: as §1
# [6] = molecular target: Fuc(a1-2)Gal(b1-4)GlcNAc(b1-6)GalNAc
# Outline: as §1
# [7] = molecular target: Fuc(a1-2)[Gal(a1-3)]Gal(b1-4)GlcNAc(b1-6)GalNAc
# Outline: as §1
# [8] = molecular target: Fuc(a1-2)[GalNAc(a1-3)]Gal(b1-3)GalNAc(b1-3)Gal(a1-4)Gal(b1-4)Glc
# Outline: as §1
# [9] = molecular target: Fuc(a1-2)[GalNAc(a1-3)]Gal(b1-3)GlcNAc(b1-2)Man(a1-3)[Fuc(a1-2)[GalNAc(a1-3)]Gal(b1-3)GlcNAc(b1-2)Man(a1-6)]Man(b1-4)GlcNAc(b1-4)[Fuc(a1-6)]GlcNAc
# Outline: as §1
# [10] = molecular target: Fuc(a1-2)[GalNAc(a1-3)]Gal(b1-4)GlcNAc(b1-2)Man
# Outline: as §1
# [11] = molecular target: Fuc(a1-3)[Gal(b1-4)]GlcNAc(b1-3)Gal(b1-4)[Fuc(a1-3)]GlcNAc
# Outline: as §1
# [12] = molecular target: Fuc(a1-3)[Gal(b1-4)]GlcNAc(b1-3)GalNAc
# Outline: as §1
# [13] = molecular target: Fuc(a1-3)[Gal(b1-4)]GlcNAc(b1-6)[Gal(b1-3)GlcNAc(b1-3)]Gal(b1-4)Glc
# Outline: as §1
# [14] = molecular target: Gal(a1-3)Gal(b1-3)GlcNAc(b1-6)GalNAc
# Outline: as §1
# [15] = molecular target: Gal(a1-3)[Gal(a1-4)]Gal(b1-4)GlcNAc
# Outline: as §1
# [16] = molecular target: Gal(a1-6)Glc
# Outline: as §1
# [17] = molecular target: Gal(b1-3)GalNAc(b1-3)Gal
# Outline: as §1
# [18] = molecular target: Gal(b1-3)GlcNAc(b1-2)Man(a1-3)[Gal(b1-3)GlcNAc(b1-2)Man(a1-6)]Man(b1-4)GlcNAc(b1-4)[Fuc(a1-6)]GlcNAc
# Outline: as §1
# [19] = molecular target: Gal(b1-3)GlcNAc(b1-3)Gal(b1-4)GlcNAc(b1-6)[Gal(b1-3)GlcNAc(b1-3)]Gal(b1-4)Glc
# Outline: as §1
# [20] = molecular target: Gal(b1-4)GlcNAc
# Outline: as §1
# [21] = molecular target: Gal(b1-4)GlcNAc(a1-6)Gal(b1-4)GlcNAc
# Outline: as §1
# [22] = molecular target: Gal(b1-4)GlcNAc(b1-2)Man(a1-3)[GlcNAc(b1-2)Man(a1-6)]Man(b1-4)GlcNAc(b1-4)GlcNAc
# Outline: as §1
# [23] = molecular target: Gal(b1-4)GlcNAc(b1-3)[Fuc(a1-3)GlcNAc(b1-6)]Gal(b1-4)Glc
# Outline: as §1
# [24] = molecular target: Gal(b1-4)GlcNAc(b1-6)Gal(b1-4)GlcNAc
# Outline: as §1
# [25] = molecular target: Gal3S(b1-4)[Fuc(a1-3)]Glc6S
# Outline: as §1
# [26] = molecular target: Gal3S(b1-4)[Fuc(a1-3)]GlcNAc
# Outline: as §1
# [27] = molecular target: Gal6P(b1-4)GlcNAc
# Outline: as §1
binder,measurement,setting,value
"AT1G77380(17) (Arabidopsis thaliana), Q39134 (protein) MVQNHQTVLAVDMPQTGGSKYLDDDGKNKRTGSVWTASAHIITAVIGSGVLSLAWATAQLGWLAGPVVMLLFSAVTYFTSSLLAACYRSGDPISGKRNYTYMDAVRSNLGGVKVTLCGIVQYLNIFGVAIGYTIASAISMMAIKRSNCFHKSGGKDPCHMNSNPYMIAFGLVQILFSQIPDFDQLWWLSILAAVMSFTYSSAGLALGIAQVVVNGKVKGSLTGISIGAVTETQKIWRTFQALGDIAFAYSYSIILIEIQDTVKSPPSEEKTMKKATLVSVSVTTMFYMLCGCMGYAAFGDLSPGNLLTGFGFYNPYWLLDIANAAIVIHLIGAYQVYCQPLFAFIEKQASIQFPDSEFIAKDIKIPIPGFKPLRLNVFRLIWRTVFVIITTVISMLLPFFNDVVGLLGALGFWPLTVYFPVEMYIAQKKIPRWSTRWVCLQVFSLGCLVVSIAAAAGSIAGVLLDLKSYKPFRSEY",glycan array binding signal (z-score),[1],2.99
same,glycan array binding signal (z-score),[2],2.89
same,glycan array binding signal (z-score),[3],-0.856
same,glycan array binding signal (z-score),[4],-0.43
same,glycan array binding signal (z-score),[5],2.76
same,glycan array binding signal (z-score),[6],-0.513
same,glycan array binding signal (z-score),[7],-0.886
same,glycan array binding signal (z-score),[8],4.03
same,glycan array binding signal (z-score),[9],-0.716
same,glycan array binding signal (z-score),[10],1.32
same,glycan array binding signal (z-score),[11],-0.28
same,glycan array binding signal (z-score),[12],0.285
same,glycan array binding signal (z-score),[13],2.75
same,glycan array binding signal (z-score),[14],-0.733
same,glycan array binding signal (z-score),[15],3.09
same,glycan array binding signal (z-score),[16],-0.766
same,glycan array binding signal (z-score),[17],-0.955
same,glycan array binding signal (z-score),[18],3.2
same,glycan array binding signal (z-score),[19],1.9
same,glycan array binding signal (z-score),[20],-0.639
same,glycan array binding signal (z-score),[21],2.75
same,glycan array binding signal (z-score),[22],-0.757
same,glycan array binding signal (z-score),[23],0.166
same,glycan array binding signal (z-score),[24],-0.725
same,glycan array binding signal (z-score),[25],0.338
same,glycan array binding signal (z-score),[26],-0.327
same,glycan array binding signal (z-score),[27],-0.442
